Bioassay records as filed in PubChem BioAssay.
The list is not random: actives were taken first. Their share in the collection is about 6.5%.
MK inhibit: S. pneumoniae MK inhibitors, primary screen, biochemical, PK/LDH-coupled NADH absorbance; 65,000 compounds, 0.48% hits; purified MK, PK/LDH-coupled NADH absorbance 340 nm; mevalonate kinase [Streptococcus pneumoniae D39]; inhibition, % at 10 µM; AID 555, 2006;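 active means ranked among the strongest by inhibition in the single 10 µM screen, a fixed top-ranked set picked for dose follow-up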
Spn PMK inh: S. pneumoniae PMK inhibitors, primary screen, biochemical, mevalonate pathway, pilot trial included. AID 539, 2006. 65,000 compounds, 0.49% hits. purified PMK, PK/LDH-coupled NADH absorbance 340 nm. phosphomevalonate kinase (Streptococcus pneumoniae D39). inhibition, % at 10 µM;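 active means top-ranked compounds by inhibition in the single 10 µM screen, taking a fixed number of the strongest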;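 further: 0% = full reaction with DMSO carrier and 100% = background rate without enzyme reaction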
A340 absorber: compound light absorbance at 340 nm, profiling panel, artefact control, biochemical, MLSMR library, data from PS, PMK, MK assays | 65,000 tested, under 10 active | fold change at 10 µM | compound absorbance at 340 nm, fold over control;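 active means at 10 µM dose, initial 340 nm absorbance at least 2 fold that of control wells; inactive means change under 2 fold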;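 further: initial absorbance extrapolated from kinetic A340 decline of NADH oxidation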
DPM-DC inhibit: S. pneumoniae DPM-DC inhibitors, primary screen, biochemical, PK/LDH-coupled NADH fluorescence | diphosphomevalonate decarboxylase (Streptococcus pneumoniae D39) | purified DPM-DC | calls only at 10 µM | 65,000 compounds, 0.49% hits;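 active means the 320 compounds with the highest percent inhibition in the single-dose primary screen, excluding strongly autofluorescent ones, cut at about 32% in these data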;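 further: kinetic rate of NADH fluorescence loss reporting ADP formed by the decarboxylase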
NADH coupling: inhibitors of PK/LDH coupling enzymes, profiling panel, artefact control, biochemical, MLSMR library; coupled PK/LDH NADH assays, four targets; IC50, µM (titrated, usually from 10 µM), for inactives: top-dose inhibition; 65,000 compounds, 0.02% hits;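 active means single-dose screening hits from any of four coupled enzyme assays that gave an IC50 when retested across doses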;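 further: the DPM-DC format reads NADH fluorescence rather than 340 nm absorbance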
Fluor 339 460: intrinsic fluorescence of library compounds, ex339/em460 – biochemical, MLSMR library, data from DPM-DC assay, artefact control, profiling panel; fluorescence fold increase at 10 µM; compound autofluorescence, ex339/em460 nm, NADH buffer; stronger effect = higher value; 1 = no-compound wells, NADH background; AID 709, 2007; 65,000 compounds, 5.5% hits;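 active means at 10 µM, mean starting fluorescence two-fold or more over control wells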;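 further: signal is the first read of a kinetic run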
Active calls of the source: *.

COCCn1nnnc1C(c1cc2cc(OC)ccc2[nH]c1=O)N1CCC(Cc2ccccc2)CC1 (configuration not stated) was read as MK inhibit 5, Spn PMK inh 6, A340 absorber 1, DPM-DC inhibit inactive, NADH coupling 8% and Fluor 339 460 2.1*.
NC(=O)C1(N2CCCCC2)CCN(C(=O)CSc2nc3ccccc3s2)CC1 was read as MK inhibit 9, Spn PMK inh 0, A340 absorber 1, DPM-DC inhibit inactive, NADH coupling 3% and Fluor 339 460 1.1.
Screening COc1ccc(C2C(C#N)=C(C)NC3=C2C(=O)CC(C)(C)C3)c(OC)c1 (configuration not stated) returned MK inhibit 3, Spn PMK inh 10, A340 absorber 1, NADH coupling 4% and Fluor 339 460 1.9.
Screening Cc1cc(C)c2c(n1)nn1c(N3CCN(c4ccccc4)CC3)cc(C)nc21 returned MK inhibit 10, Spn PMK inh 2, A340 absorber 0.99, DPM-DC inhibit active, NADH coupling 20% and Fluor 339 460 3.2*.
`COc1ccc2cc3cc(C(=O)NCC4CCCO4)oc3nc2c1` (configuration not stated) gave MK inhibit 0, Spn PMK inh 7, A340 absorber 1, NADH coupling 2% and Fluor 339 460 3.5*.
COC(=O)c1cc2c(=O)n3ccccc3nc2n(C)c1=N was read as MK inhibit 1, Spn PMK inh 8, A340 absorber 1, NADH coupling 5% and Fluor 339 460 3.8*.
For O=C(COC(=O)c1ccccc1NC(=O)c1ccco1)NCCC1=CCCCC1 the results were MK inhibit 9, Spn PMK inh 14, A340 absorber 1.1, NADH coupling 12% and Fluor 339 460 2*.
For COc1cc2c(C#N)c(N3CCOCC3)nc(N)c2c(N)n1 the results were MK inhibit 0, Spn PMK inh 13, A340 absorber 1, NADH coupling 2% and Fluor 339 460 3.4*.
Screening COc1ccc(-c2oc3ncn4nc(COc5ccccc5)nc4c3c2-c2ccc(OC)cc2)cc1 returned MK inhibit 6, Spn PMK inh 6, A340 absorber 1.1, NADH coupling 6% and Fluor 339 460 2.4*.
`CCOc1ccccc1-c1nc(C(N)=O)c2[nH]c(=O)n(-c3ccc(F)cc3)c2n1` gave MK inhibit 10, Spn PMK inh 13, A340 absorber 1.1, NADH coupling 12% and Fluor 339 460 2.1*.
For Nc1c(C(=O)OCC2CCCO2)c2nc3ccccc3nc2n1C1CCCCC1 (configuration not stated) the results were MK inhibit 6, Spn PMK inh 14, A340 absorber 1.1, NADH coupling 10% and Fluor 339 460 2.1*.
Screening C[N+](C)(C)C/C=C1/COCO1 returned MK inhibit 3, Spn PMK inh 20, A340 absorber 0.99, DPM-DC inhibit inactive, NADH coupling 8% and Fluor 339 460 1.1.
Screening CCN(CC)CCCN(Cc1cc2cc3c(cc2[nH]c1=O)OCO3)C(=O)Nc1ccccc1OC returned MK inhibit 7, Spn PMK inh 5, A340 absorber 1.2, DPM-DC inhibit active, NADH coupling 15% and Fluor 339 460 2.8*.
For Cc1cccc(C)c1NC(=O)N1CCC(N2CCCCC2)CC1 the results were MK inhibit 0, Spn PMK inh 17, A340 absorber 0.99, DPM-DC inhibit inactive, NADH coupling 6% and Fluor 339 460 1.1.
For CC(C)Oc1snc(Cl)c1C(N)=O the results were MK inhibit 3, Spn PMK inh 14, A340 absorber 0.98, DPM-DC inhibit inactive, NADH coupling 6% and Fluor 339 460 1.6.
For CCOC(=O)c1cc2c(=O)n3ccccc3nc2n(Cc2ccccc2)c1=N the results were MK inhibit 3, Spn PMK inh 20, A340 absorber 0.98, NADH coupling 4% and Fluor 339 460 2.5*.
For CCOC(=O)C1CCN(S(=O)(=O)c2cccc(-c3cn4cccc(C)c4n3)c2)CC1 the results were MK inhibit 4, Spn PMK inh 0, A340 absorber 1, DPM-DC inhibit inactive, NADH coupling 2% and Fluor 339 460 1.4.
